In the supplement of paper PMC7393113:
“And” between values parts separate entries of the source, which are not always exact repeats. Equal entries are not always repeated. ± gives the standard deviation of the averaged measurements.

System: iBMDM (immortalised mouse bone-marrow-derived macrophages), LPS-stimulated
Assay: mitochondrial superoxide (MitoSOX fluorescence) fold increase over unstimulated control; higher = more LPS-induced mitochondrial ROS (less inhibition)
Conditions: inhibitor concentration: 500 nM, LPS: 100 ng/ml
Procedure, shortened: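 Values are fold induction of mitochondrial superoxide relative to untreated macrophages, as a mean of replicates. Immortalised mouse bone-marrow-derived macrophages, seeded in triplicate in black 96-well plates, spent 20 h in phenol-red-free 1% FCS/DMEM before a 30 min pretreatment with kinase inhibitors (500 nM). After 10 min loading with 1 μM MitoSox, cells received LPS (100 ng/ml), and fluorescence (510/580 nm) was measured every 60 min for 4 h.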

Row | Compound | mitochondrial superoxide (time after LPS: 1 h) | mitochondrial superoxide (time after LPS: 2 h) | mitochondrial superoxide (time after LPS: 4 h)
1 | O=S(=O)(NCCNCC=Cc1ccc(Br)cc1)c1cccc2cnccc12 | 1.01 ± 0.063 | 1.15 ± 0.074 | 1.28 ± 0.07
2 | CCC(=O)N1CCN(c2ccc(-n3c(=O)ccc4cnc5ccc(-c6cnc7ccccc7c6)cc5c43)cc2C(F)(F)F)CC1 [Torin 1] | 1.14 ± 0.024 | 1.24 ± 0.033 | 1.35 ± 0.044
3 | C#Cc1cccc(Nc2ncnc3cc4c(cc23)OCCOCCOCCO4)c1 [Icotinib] | 1.16 ± 0.036 | 1.19 ± 0.021 | 1.31 ± 0.02
4 | CN1CCN(C2CCN(C(=O)Nc3cc(Oc4ccc(NC(=O)C5(C(=O)Nc6ccc(F)cc6)CC5)c(F)c4)ccn3)CC2)CC1 [Golvatinib (E7050)] | 1.04 ± 0.073 | 1.08 ± 0.075 | 1.09 ± 0.071
5 | C[C@]1(O)C[C@@H](c2nc(-c3ccc4ccc(-c5ccccc5)nc4c3)c3c(N)nccn32)C1 [OSI-906 (Linsitinib)] | 1.45 ± 0.18 | 1.51 ± 0.21 | 1.56 ± 0.19
6 | Cc1ncc(-c2ccnc(Nc3ccc(S(C)(=O)=O)cc3)n2)n1C(C)C | 1.36 ± 0.052 | 1.46 ± 0.063 | 1.6 ± 0.11
7 | Cc1cc(Nc2nc(N[C@@H](C)c3ccc(F)cc3)c(C#N)cc2F)n[nH]1 | 1.09 ± 0.054 | 1.18 ± 0.028 | 1.31 ± 0.085
8 | C[C@@H]1CCN(C(=O)CC#N)C[C@@H]1N(C)c1ncnc2[nH]ccc12 | 1.12 and 1.28 | 1.21 and 1.4 | 1.3 and 1.58
9 | Nc1nc(N)c2nc(-c3cccc(O)c3)cnc2n1 | 1.03 ± 0.016 | 1.04 ± 0.043 | 1.09 ± 0.046
10 | COc1cccc2cc(-c3nc([C@H]4CC[C@H](C(=O)O)CC4)n4ncnc(N)c34)[nH]c12 | 1.3 ± 0.046 | 1.39 ± 0.018 | 1.52 ± 0.017
11 | Cc1ccc(-c2nn(C(C)(C)C)c3ncnc(N)c23)cc1 | 1.18 ± 0.043 | 1.22 ± 0.055 | 1.34 ± 0.046
12 | COc1ccc(CNC(=O)Nc2ncc([N+](=O)[O-])s2)cc1 | 1.47 ± 0.037 | 1.54 ± 0.026 | 1.6 ± 0.096
13 | CCCS(=O)(=O)Nc1ccc(F)c(C(=O)c2c[nH]c3ncc(Cl)cc23)c1F | 1.24 ± 0.15 | 1.26 ± 0.15 | 1.34 ± 0.21
14 | O=P(O)(O)C(O)(Cn1ccnc1)P(=O)(O)O [Zoledronic Acid] | 1.27 ± 0.02 | 1.29 ± 0.085 | 1.4 ± 0.16
15 | CC(C)n1nc(-c2ccc3oc(N)nc3c2)c2c(N)ncnc21 | 1.34 ± 0.018 | 1.57 ± 0.055 | 1.78 ± 0.051
16 | Cn1cc(-c2[nH]c3cc(NC(=O)[C@H](N)C4CCCCC4)cc4c3c2C=NNC4=O)cn1 | 1.15 ± 0.062 | 1.15 ± 0.043 | 1.27 ± 0.029

Row | Compound | mitochondrial superoxide (time after LPS: 1 h) | mitochondrial superoxide (time after LPS: 2 h) | mitochondrial superoxide (time after LPS: 4 h)
17 | Cn1cnc(-c2cc3nccc(Oc4ccc(NC(=S)NC(=O)Cc5ccccc5)cc4F)c3s2)c1 | 1.06 ± 0.021 | 1.14 ± 0.057 | 1.26 ± 0.059
18 | O=c1sn(-c2cccc3ccccc23)c(=O)n1Cc1ccccc1 [Tideglusib] | 1.14 ± 0.068 | 1.17 ± 0.049 | 1.29 ± 0.062
19 | Cc1ccc2nc(NCCN)c3ncc(C)n3c2c1 | 1.43 ± 0.036 | 1.48 ± 0.027 | 1.63 ± 0.047
20 | COc1cc(N2CCC(N)CC2)ccc1Nc1ncc(Cl)c(-c2c[nH]c3ccccc23)n1 | 1.21 ± 0.018 | 1.27 ± 0.025 | 1.36 ± 0.057
21 | Nc1nc(N)c(N=O)c(OCC2CCCCC2)n1 | 1.17 ± 0.03 | 1.25 ± 0.017 | 1.37 ± 0.074
22 | CNC(=O)c1cc(Oc2ccc(NC(=O)Nc3ccc(Cl)c(C(F)(F)F)c3)cc2)ccn1 [Sorafenib] | 1.48 ± 0.09 | 1.45 ± 0.032 | 1.66 ± 0.029
23 | OCCn1cc(-c2cnc3nnn(Cc4ccc5ncccc5c4)c3n2)cn1 | 1.37 ± 0.059 | 1.41 ± 0.018 | 1.498 ± 0.0039
24 | C=CC(=O)Nc1cc2c(Nc3ccc(F)c(Cl)c3)ncnc2cc1OCCCN1CCOCC1 [Canertinib (CI-1033)] | 1.59 ± 0.093 | 1.55 ± 0.14 | 1.87 ± 0.084
25 | Cc1cc([C@@H](C)Nc2ccccc2C(=O)O)c2nc(N3CCOCC3)cc(=O)n2c1 | 1.14 ± 0.043 | 1.22 ± 0.077 | 1.21 ± 0.027
26 | C=CC(=O)N1CCC[C@@H](n2nc(-c3ccc(Oc4ccccc4)cc3)c3c(N)ncnc32)C1 | 1.26 ± 0.099 | 1.32 ± 0.041 | 1.46 ± 0.043
27 | O=C(NC(NC(=S)Nc1ccc(F)c([N+](=O)[O-])c1)C(Cl)(Cl)Cl)C(c1ccccc1)c1ccccc1 (stereo unspecified) | 1.13 ± 0.029 | 1.25 ± 0.031 | 1.37 ± 0.015
28 | CC(C)(C)c1nc(-c2cccc(NS(=O)(=O)c3c(F)cccc3F)c2F)c(-c2ccnc(N)n2)s1 | 1.25 ± 0.046 | 1.43 ± 0.054 | 1.73 ± 0.12
29 | CN1CCN(S(=O)(=O)c2ccc(-c3cnc(N)c(C(=O)Nc4cccnc4)n3)cc2)CC1 | 1.34 ± 0.053 | 1.46 ± 0.031 | 1.63 ± 0.03
30 | CC(C)c1cnn2c(NCc3ccccc3)cc(NCCCCCCN)nc12 | 1.16 ± 0.054 | 1.25 ± 0.025 | 1.47 ± 0.059
31 | O=C(NCCCNc1nc(Nc2cccc(NC(=O)N3CCCC3)c2)ncc1I)c1cccs1 | 1.14 ± 0.041 | 1.18 ± 0.036 | 1.13 ± 0.051
32 | CC[C@@H]1C(=O)N(C)c2cnc(Nc3ccc(C(=O)N[C@H]4CC[C@H](N5CCN(CC6CC6)CC5)CC4)cc3OC)nc2N1C(C)C [Volasertib (BI 6727)] | 1.18 ± 0.016 | 1.27 ± 0.026 | 1.37 ± 0.043
